39 molecules from PubChem BioAssay (NCATS) can be followed below.

Inconclusive results are not listed. Calls of active or inactive are those of the source. The call rests on the fitted dose curve; in most records, active means well fitted curve in either direction with a large enough effect (not every such curve was filed as active); inconclusive means small, poorly fitted or top-dose-only effect, or another doubt; inactive means flat fitted curve, though single readings scatter.
On the % scale 0 is the no-effect control and ±100 the full control effect.

The experiment can be described thus: Stat Signaling Pathway (AID 446).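 Further: ME-180 cervical cancer cells given 40 pM IL-6 alongside compound; SIE-controlled beta-lactamase reporter measured as 460/530 nm FRET emission ratio.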 The settings on record: ME-180 SIE beta-lactamase reporter, IL-6 stimulated, 5 h; at 17.2 µM (top of the series) unless noted. In outline: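 Reporter line: ME-180 cervical carcinoma, SIE-beta-lactamase. Treatment: compound with 40 pM IL-6, 5 hrs, 37 C, in low-serum OPTI-MEM with 10 mM HEPES pH 7.3. Detection: 460/530 nm fluorescence.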
Regarding `Cn1c(=O)c2c(nc(NCc3ccc4c(c3)OCO4)n2Cc2ccccc2Cl)n(C)c1=O`, the activity, negative = inhibition is -2.58% (inactive).

For `CCN(CC)CCn1c(O)c(N=O)c2ccccc21`, the activity, negative = inhibition is 14.5% (inactive).

`Cc1cc(C)cc(CC2CC(=O)N(c3cc(C)on3)C2=O)c1` (centres undefined): the activity, negative = inhibition was -12.9% (inactive).

For the molecule `CCC(C)Nc1nc(OC)nc(N(C)C#N)n1` (centres undefined), the activity, negative = inhibition is -0.957% (inactive).

Regarding `CCc1ccccc1NC(=O)CSC1=C(C#N)C(c2ccc(O)c(OC)c2)C2=C(CCCC2=O)N1` (centres undefined), the activity, negative = inhibition is -5.76% (inactive).

With `Cc1cc(C)n(Cc2ccc(C(=O)NCCC3=CCCCC3)o2)n1`, the activity, negative = inhibition is 1.51% (inactive).

On to `COc1ccc[nH]c1=O`, for which the activity, negative = inhibition is 3.09% (inactive).

For `O=C(O)C1CC(=O)N(Cc2cccs2)C1` (centres undefined), the activity, negative = inhibition was 7.75% (inactive).

For `C=CCOC(=O)C1=C(C)OC(N)=C(C#N)C1c1ccoc1` (centres undefined), the activity, negative = inhibition was -0.879% (inactive).

Regarding `CCOc1ccc(S(=O)(=O)N(C)C)cc1-c1nc2c(C(C)(C)C)nn(C)c2c(=O)[nH]1`, the activity, negative = inhibition was -17.2% (inactive).

On to `CC(C)=CCC(C)(C)CNC(=O)NC1CCCCC1`, for which the activity, negative = inhibition was 10.9% (inactive).

Take `CCOc1cccc(-c2nnc3sc(COc4ccccc4)nn23)c1`: the activity, negative = inhibition was -10.6% (inactive).

Consider `O=C1OC(Nc2ccc(Br)cn2)c2ccccc21` (centres undefined), for which the activity, negative = inhibition was 3.14% (inactive).

With `COc1cccc(C2/C(=C(/O)c3ccc(C)cc3)C(=O)C(=O)N2Cc2ccco2)c1` (centres undefined), the activity, negative = inhibition is -9.32% (inactive).

Regarding `c1coc(-c2nnc3sc(C4CCCCC4)nn23)c1`, the activity, negative = inhibition was 6.55% (inactive).

For the molecule `CC(=O)NCCCCCCNC(C)=O`, the activity, negative = inhibition was 2.41% (inactive).

For the molecule `Cc1c(/C(O)=C2\C(=O)C(=O)N(CCN(C)C)C2c2cccnc2)cnn1-c1ccccc1` (centres undefined), the activity, negative = inhibition is 0.0911% (inactive).

With `COc1ccc(C(=O)NCCCCCC(=O)O)cc1OC`, the activity, negative = inhibition is 2.88% (inactive).

`c1ccc(-n2c(Cc3cccnc3)nc3cnccc32)cc1`: the activity, negative = inhibition was 6.69% (inactive).

On to `C=CCN(C(=O)CCC(=O)O)C1CC(=O)N(c2ccc(OCCC)cc2)C1=O` (centres undefined), for which the activity, negative = inhibition was -6.77% (inactive).

With `N#CCc1nc2c3c4c(sc3ncn2n1)CCCC4`, the activity, negative = inhibition was 5.72% (inactive).

On to `COC(=O)C(NC(C)=O)(Nc1nc2c(s1)CCCC2)C(F)(F)F` (centres undefined), for which the activity, negative = inhibition is -8.22% (inactive).

As to `Cc1ccc2[nH]c3c(c2c1)CN(C(=O)CN1CC(C)OC(C)C1)CC3` (centres undefined), the activity, negative = inhibition was 2.26% (inactive).

In the case of `CC(NC(=O)OCc1ccccc1)C(=O)OCN1C(=O)c2ccccc2C1=O` (centres undefined), the activity, negative = inhibition is 13.6% (inactive).

In the case of `CN(C)c1nc2n(c(=O)n1)C(C#N)CS2` (centres undefined), the activity, negative = inhibition is 5.84% (inactive).

As for `CNc1oc(-c2ccc(Cl)cc2)nc1C#N`, the activity, negative = inhibition is 5.14% (inactive).

Take `CCOC(=O)N1CCN(/C=C(\C#N)c2nc3ccccc3s2)CC1`: the activity, negative = inhibition is -10% (inactive).

Turning to `Cc1nnc2n(Cc3ccccc3)c(=O)c3c4c(sc3n12)COC(C(C)C)C4` (centres undefined), the activity, negative = inhibition is 5.19% (inactive).

For the molecule `COC(=O)c1c(C)noc1-c1cc(C)on1`, the activity, negative = inhibition is 8.94% (inactive).

For `CCOc1ccc(/C(O)=C2/C(=O)C(=O)N(c3nc(C)c(C)s3)C2c2ccco2)cc1` (centres undefined), the activity, negative = inhibition is -19% (inactive).

`COC(=O)NC(Nc1sc2c(c1C(N)=O)CCCC2)(C(=O)OC)C(F)(F)F` (centres undefined): the activity, negative = inhibition is 5.04% (inactive).

As for `CC(C)(C)c1ccc(O)c(N)c1`, the activity, negative = inhibition was 8.3% (inactive).

Consider `COC(=O)C(NC(=O)c1ccco1)(Nc1nc(C)cs1)C(F)(F)F` (centres undefined), for which the activity, negative = inhibition was -2.51% (inactive).

Regarding `COc1ccc(C2=Nn3c(nnc3-c3ccccn3)SC2)cc1`, the activity, negative = inhibition is 6.62% (inactive).

On to `COCCNc1oc(-c2ccc(C)cc2)nc1C#N`, for which the activity, negative = inhibition is 0.279% (inactive).

As for `CCOC(=O)Cc1nnc(Nc2cccc(O)c2)c2ccccc12`, the activity, negative = inhibition was -17.1% (inactive).

`CCOC(=O)c1cc(C)n(Cc2cccc(OC)c2OC)c1C`: the activity, negative = inhibition is -14.9% (inactive).

Consider `CC(=N\O)/C(CN(C)C)=N/O`, for which the activity, negative = inhibition is 12% (inactive).

With `O=C(c1ccc(-n2cnnn2)cc1)N1CCOCC1`, the activity, negative = inhibition was 12.1% (inactive).
